# Screens (PubChem BioAssay)
# N370S GC mod – qHTS Assay for Inhibitors and Activators of N370S glucocerebrosidase as a Potential Chaperone Treatment of Gaucher Disease. hit rate 0.092% among 330,000. AID 2101, 2009. Lysosomal acid glucosylceramidase (Homo sapiens), P04062. N370S GC spleen homogenate, 4MU-glucoside fluorescence. Potency, µM (series often up to 59.4 µM), for the others: at the top dose activity change, negative = inhibition, most hits filed as inhibitors;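 note: potency is the fitted concentration of half-maximal effect; 0% = full enzyme activity and -100% = no enzyme basal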
# a7 integrin act – qHTS for Activators of Integrin-Mediated Alleviation for Muscular Dystrophy; alpha7betagal myoblasts, beta-gal FDG fluorescence, 48 h; Potency, µM (titrated, usually from 38.3 µM), inactives show top-dose activation, usual class: activators; hit rate 0.064% among 350,000;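 note: potency is the fitted concentration of half-maximal effect; 100% = response of the positive control SU9516; nearly all actives have a fitted effect of over 60% in size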
#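 alpha7betagal+/- myoblasts (passage 13, 250/well) treated 48 h at 37C with compounds at 1:260 dilution of DMSO stock. Lysed, then beta-galactosidase activity read as FDG fluorescence (ex 480/em 540) after 30 min, with pre-read for autofluorescence.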
# Anesthetic bind – qHTS Assay for Identification of Novel General Anesthetics | Ferritin light chain (Equus caballus), P02791 | apoferritin/1-aminoanthracene competitive binding, fluorescence | Potency, µM (doses to about 77.5 µM), inactives show at the top dose activity change, negative = displacement, hits mostly inhibitors | hit rate 0.074% among 350,000; note: potency is the fitted concentration of half-maximal effect; % is set by controls: 0 for no effect and ±100 for the full control effect; nearly all actives have a fitted effect of over 20% in size
# Target sequence (P02791 2-175 limits assumed): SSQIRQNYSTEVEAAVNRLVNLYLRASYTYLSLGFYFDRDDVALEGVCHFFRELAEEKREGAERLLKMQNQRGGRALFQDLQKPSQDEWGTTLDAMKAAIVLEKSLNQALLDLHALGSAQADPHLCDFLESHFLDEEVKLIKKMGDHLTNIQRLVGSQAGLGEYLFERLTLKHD
#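 Concentration-response curves derived by four-parameter Hill fitting of normalized fluorescence, where compounds displaced 1-AMA from 10 uM horse apoferritin following a brief 10 min room-temperature incubation; propofol titration acted as positive control.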
# CBFb RUNX1 block – qHTS Assay for Compounds Blocking the Interaction Between CBF-beta and RUNX1 for the Treatment of Acute Myeloid Leukemia; AlphaScreen CBFb-His/RUNX1-biotin binding, biochemical; AID 1477, 2009; 230,000 tested, under 10 active; Potency, µM (titrated, usually from 59.8 µM), for inactives: top-dose activity, negative = inhibition, hits mostly inhibitors; note: % of control where 0% means no effect
#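 AlphaScreen proximity signal reports loss of binding between His-tagged CBF-beta and biotin-labelled RUNX1, each at 30 nM. Proteins are pre-associated for 20 minutes, compounds added for 15 minutes, then beads for 90 minutes, all at ambient temperature.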
# GRP78 ERSR act – qHTS for Inducers of the Endoplasmic Reticulum Stress Response (ERSR) in Human Glioma: qHTS | U87-MG GRP78 promoter luciferase reporter, 16 h | Potency, µM, without a hit: top-dose activation, most hits filed as activators | hit rate 0.02% among 420,000 | AID 602332, 2012; note: potency is the fitted concentration of half-maximal effect; series mostly up to about 76 µM; % of control where 0% means no effect; nearly all actives have a fitted effect of over 35% in size
#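 ERSR induction read as luciferase luminescence (Bright-Glo, 10 min at room temperature) in stably transfected human U87-MG glioma cells exposed to compounds for 16 h, using GRP78 as sensor.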
# ClpP mod – qHTS Assay for Activators of ClpP; Potency, µM (highest dose often 57.5 µM), inactives show top-dose activity change, negative = active; ATP-dependent Clp protease proteolytic subunit (Bacillus subtilis (strain 168)), P80244; purified B. subtilis ClpP, FRET peptide cleavage, 20 min; hit rate 1.9% among 340,000; active = well fitted falling curve with a large enough effect; inconclusive = small, poorly fitted or top-dose-only effect; inactive = no such curve, though single readings can be large or run the other way; note: potency is the fitted concentration of half-maximal effect; the source files actives as falling curves though it sought activators and does not explain the sign; nearly all actives have a fitted effect of over 65% in size
# Target sequence (P80244 whole entry, looked up): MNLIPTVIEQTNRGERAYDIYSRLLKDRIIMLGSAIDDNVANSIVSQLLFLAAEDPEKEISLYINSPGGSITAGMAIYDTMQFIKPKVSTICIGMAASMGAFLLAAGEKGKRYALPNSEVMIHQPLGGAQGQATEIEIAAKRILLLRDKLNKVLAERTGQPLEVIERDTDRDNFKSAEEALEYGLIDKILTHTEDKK
#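 ClpP 10 microg/mL final, pH 8 Tris/KCl buffer with BSA, glycerol, Tween-20; compound pinned in; FRET-FV substrate; RT 20 min; Ex320/Em430; ΔFRET vs ADEP 5.8 microM, DMSO, no enzyme.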
# Active calls of the source: *; u = inconclusive; x = not tested or not shown; [ ] = another dose, or the depositor's remark. The entries come from a sample that favours hits as a whole. Unless noted, calls come from the whole dose curve; as a rule, active = well fitted curve in the direction sought with a large enough effect; inconclusive = small, poorly fitted or top-dose-only effect, or another doubt; inactive = no such curve, though single readings can be large; an effect the other way counts as inactive or inconclusive.
SMILES,N370S GC mod,a7 integrin act,Anesthetic bind,CBFb RUNX1 block,GRP78 ERSR act,ClpP mod
COc1ccc(CNC(=O)c2c(O)c3cc(OC)c(OC)cc3[nH]c2=O)cc1OC,-18%,0%,-2%,x,-4%,7.9µM*
Cn1c2c(c(=O)n3ncnc13)CCCC2,-3%,u,6%,-1%,-3%,22µM*
CNC(=O)c1cc(C)c(-c2ccccc2)s1,-16%,-18%[7.66 µM],-6%,-3%,6%,32µM*
O=C(Nc1ncn[nH]1)c1ccc(Cl)c(S(=O)(=O)Nc2ccc(Cl)cc2)c1,-1%,12%,-3%,-17%,-1%,32µM*
Cc1ccc(C(=O)Nc2ccccc2C(=O)OCc2cc(=O)n3nc(C(C)C)sc3n2)cc1,x,x,-6%,x,-3%,3%
N#Cc1c(N)n(C2CCCCC2)c2nc3ccccc3nc12,4%,-13%,115%,13%,1%,32µM*
Cc1cccc(-c2nc(Nc3ccc(N4CCOCC4)cc3)c3ccccc3n2)c1,2.8µM*,-27%,-6%,x,-4%,0%
O=C1c2ccccc2C(=O)N1CSc1nnc(Nc2ccccc2)s1,5%,-1%,-12%,-4%,0%,x
Clc1ccc(/C=C/c2ccc3ccccc3n2)cc1Cl,x,x,x,x,-6%,u
COc1ccc(-c2nc(C#N)c(NCc3ccc(F)cc3)o2)cc1OC,6%,-26%,-5%,-12%,-11%,-11%
COCC(=O)Nc1cc(C(=O)N2CC3CCCC2C3)c2c(c1)nc(-c1ccncc1)n2C (stereo not drawn),x,x,x,x,-1%,x
CCOc1cc(CNc2ccc(O)cc2)cc(Cl)c1OCc1ccccc1,x,x,u,x,13µM*,-6%
C=CCOc1c(CNc2ccc(C(=O)O)cc2)cccc1OC,-5%,15%,0%,4%,-2%,-11%
COc1ccc(C(=O)N(Cc2ccccc2)Cc2cc3cc4c(cc3[nH]c2=O)OCCO4)cc1,9%,8%,-8%,1%,-4%,u
COc1ccc2oc(C(=O)OCC(=O)NCC3CCCO3)c(C)c2c1 (stereo not drawn),-2%,28%,x,x,-2%,13µM*
COc1ccc(-c2cc(C(F)(F)F)nc(SCC(=O)Nc3cc(C)on3)n2)cc1,-2%,21%,-1%,12%,-3%,4µM*
CCOCCCNC(=O)c1c(NC(=O)c2nc(SCC)ncc2Cl)sc2c1CCCC2,x,x,x,x,-3%,0%
O=C(NCc1ccccc1)c1nccnc1CO,1%,-14%,-5%,x,-2%,16µM*
CCN(CC)CCCNC(=O)c1ccc2c(c1)NC(=O)C(CS(=O)(=O)Cc1cccc(Br)c1)N2 (stereo not drawn),x,x,u,x,0%,3.5µM*
CN(C)c1ccc(C(=C2c3ccccc3-c3ccccc32)c2ccc(N(C)C)cc2)cc1,x,x,x,x,-4%,1%
Cc1cc(-c2cc(-c3ccc(Cl)cc3)on2)nc(NC2CCCC2)n1,5%,17%,-10%,7%,-2%,25µM*
Nc1c(N=Nc2ccc([N+](=O)[O-])cc2)c(S(=O)(=O)O)cc2cc(S(=O)(=O)O)c(/C=C/c3ccccc3)c(O)c12,x,x,x,x,-10%,2%
Cc1oc(-c2ccccc2NC(=O)c2ccsc2)nc1CN(C)Cc1ccc2c(c1)CCCN2C,x,x,x,x,4%,x
CCN(CC)CCCNC(=O)c1cc2c(-c3cccc(OC)c3)nn(C)c2s1,-16%,-56%,-1%,x,-1%,5%
O=C(Nc1cc(Br)ccc1O)C1CC(c2ccccc2Cl)=NO1 (stereo not drawn),4%,13µM*,-23%,x,0%,0%
SMILES,N370S GC mod,a7 integrin act,Anesthetic bind,CBFb RUNX1 block,GRP78 ERSR act,ClpP mod
O=C(CSCc1ccccc1Cl)Nc1ccc2c(c1)OCCO2,16%,3%,u,2%,9%,0%
COc1cccc(C2(CC(=O)N3CCCCC3CO)CC(=O)N(C)C2=O)c1 (stereo not drawn),x,x,x,x,-1%,x
Cc1c(C)n(Cc2ccccc2)c2ccc(C(=O)NCc3ccc(OC(C)C)cc3)cc12,x,x,78%,x,0%,18µM*
COC(=O)c1c(OCc2cccnc2)cc(=O)n2c1CCN(C(=O)c1ccc(OC)c(F)c1)CC2,x,x,x,x,-2%,x
C#CCCCCCCC#CCN(C)C,-10%,-17%,-11%,0%,-4%,32µM*
COc1cccc(N=Nc2c(N)[nH]n3c(=O)cc(-c4ccccc4)nc23)c1,-2%,-20%,-14%,-14%,-1%,15%
COc1cccc(-c2cnc(-c3ccncc3)nc2C2CCN(C(=O)Cc3csc(C)n3)CC2)c1,x,x,x,x,-3%,x
Cc1cnc(-n2ncc(C(=O)NCC(C)(C)N3CCOCC3)c2C)nc1-c1cccs1,x,x,x,x,-5%,x
Cc1cc(C)n2ncc(C(=O)NCc3ccccc3)c2n1,u,15%,-12%,0%,-2%,28µM*
CCCCNc1ccc(/C=C2\C=Cc3ccccc32)cc1,x,x,x,x,2%,-2%
CCCc1cc(N2CCN(c3ccccn3)CC2)n2nc(C)c(-c3ccccc3)c2n1,6%,12%,-8%,11%,-1%,28µM*
CCOc1ccc2c(C)nc(NC3=NC(C)(C)C=C(C)N3)nc2c1,u,-32%,-19%,1%,-8%,4µM*
CCOC(=O)c1[nH]c2ccc(F)cc2c1NC(=O)CN1CCN(C/C=C/c2ccccc2)CC1,20%,-65%,-12%,-7%,-10%,u
CN(C)c1ccc(CNC(=O)Cn2c(-c3cccs3)cc3cc(Cl)ccc32)cc1,x,x,1%,x,-2%,25µM*
CN(C)c1ccc(/C=C/c2ccnc3ccc(I)cc23)cc1,x,x,x,x,-1%,-3%
Cc1ccc2cc(CNCc3cccc4ccccc34)c(N3CCC(O)CC3)nc2c1,x,x,x,x,-7%,x
COC(=O)NNC(=O)COc1ccc2ccccc2c1Br,0%,19%,-8%,-3%,3%,25µM*
CCOC(=O)Cc1cc(=O)n2[nH]c(-c3ccc(C)cc3)cc2n1,19%,21%,-2%,-15%,4%,u
O=C(CC(=O)N/N=C/c1ccc(C(=O)O)cc1)NCCc1ccccc1,0%,-7%,-13%,x,-1%,2%
CCCCC1C(C#N)=C(C)NC2=C1C(=O)CC(C)(C)C2 (stereo not drawn),3%,1%,485%,3%,-4%,13µM*
COc1ccc(OC)c(CN2CCCC(c3nc(-c4ccncc4)ncc3-c3ccccc3C)C2)c1 (stereo not drawn),x,x,x,x,-4%,x
COC(=O)c1[nH]c2cccc(OC)c2c1NC(=O)CCN1CCC(C)CC1,-8%,19%,-3%,3%,-3%,25µM*
